Results as given in PubChem BioAssay (NCATS).
Records with an inconclusive call do not appear. Activity calls are given as the source filed them. Calls come from the whole dose curve; as a rule, active = well fitted inhibition curve with a large enough effect; inconclusive = small, poorly fitted or top-dose-only effect; inactive = flat fitted curve, though single readings scatter.

Legend:
Assay in all cases: qHTS profiling for inhibitors of Plasmodium falciparum proliferation (AID 504749); note: nearly all actives have a fitted effect of over 60% in size
CP215 = details: P. falciparum in erythrocytes, SYBR Green DNA, 72 h; series mostly up to 28.7 µM
Method in brief: (§1)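 Fluorescence of SYBR Green-bound parasite DNA, read at 485/535 nm, served as the growth measure. Infected erythrocytes were cultured with compound 72 h; artemisinin (0.29 uM) and DMSO wells defined the normalization range.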

CP217 = details: P. falciparum in erythrocytes, SYBR Green DNA, 72 h; series mostly up to 28.7 µM
Method in brief: as §1

CP237 = details: P. falciparum in erythrocytes, SYBR Green DNA, 72 h; series mostly up to 28.7 µM
Method in brief: as §1

CP238 = details: P. falciparum in erythrocytes, SYBR Green DNA, 72 h; series mostly up to 28.7 µM
Method in brief: as §1

CP247 = details: P. falciparum in erythrocytes, SYBR Green DNA, 72 h; series mostly up to 28.7 µM
Method in brief: as §1

CP250 = details: P. falciparum in erythrocytes, SYBR Green DNA, 72 h; series mostly up to 12.8 µM
Method in brief: as §1

CP252 = details: P. falciparum in erythrocytes, SYBR Green DNA, 72 h; series mostly up to 12.8 µM
Method in brief: as §1

CP256 = details: P. falciparum in erythrocytes, SYBR Green DNA, 72 h; series mostly up to 28.7 µM
Method in brief: as §1

CP260 = details: P. falciparum in erythrocytes, SYBR Green DNA, 72 h; series mostly up to 28.7 µM
Method in brief: as §1

CP262 = details: P. falciparum in erythrocytes, SYBR Green DNA, 72 h; series mostly up to 28.7 µM
Method in brief: as §1

CP265 = details: P. falciparum in erythrocytes, SYBR Green DNA, 72 h; series mostly up to 12.8 µM
Method in brief: as §1

CP268 = details: P. falciparum in erythrocytes, SYBR Green DNA, 72 h; series mostly up to 28.7 µM
Method in brief: as §1

CP269 = details: P. falciparum in erythrocytes, SYBR Green DNA, 72 h; series mostly up to 28.7 µM
Method in brief: as §1

CP286 = details: P. falciparum in erythrocytes, SYBR Green DNA, 72 h; series mostly up to 28.7 µM
Method in brief: as §1

CP291 = details: P. falciparum in erythrocytes, SYBR Green DNA, 72 h; series mostly up to 28.7 µM
Method in brief: as §1

CP297 = details: P. falciparum in erythrocytes, SYBR Green DNA, 72 h; series mostly up to 28.7 µM
Method in brief: as §1

CP305 = details: P. falciparum in erythrocytes, SYBR Green DNA, 72 h; series mostly up to 28.7 µM
Method in brief: as §1

CP315 = details: P. falciparum in erythrocytes, SYBR Green DNA, 72 h; series mostly up to 28.7 µM
Method in brief: as §1

CP325 = details: P. falciparum in erythrocytes, SYBR Green DNA, 72 h; series mostly up to 28.7 µM
Method in brief: as §1

CP329 = details: P. falciparum in erythrocytes, SYBR Green DNA, 72 h; series mostly up to 28.7 µM
Method in brief: as §1

CP335 = details: P. falciparum in erythrocytes, SYBR Green DNA, 72 h; series mostly up to 12.8 µM
Method in brief: as §1

DIV14 = details: P. falciparum in erythrocytes, SYBR Green DNA, 72 h; series mostly up to 28.7 µM
Method in brief: as §1

DIV17 = details: P. falciparum in erythrocytes, SYBR Green DNA, 72 h; series mostly up to 28.7 µM
Method in brief: as §1

DIV30 = details: P. falciparum in erythrocytes, SYBR Green DNA, 72 h; series mostly up to 28.7 µM
Method in brief: as §1

Dd2 = details: P. falciparum in erythrocytes, SYBR Green DNA, 72 h; series mostly up to 28.7 µM
Method in brief: as §1

ECU = details: P. falciparum in erythrocytes, SYBR Green DNA, 72 h; series mostly up to 28.7 µM
Method in brief: as §1

FAB9 = details: P. falciparum in erythrocytes, SYBR Green DNA, 72 h; series mostly up to 28.7 µM
Method in brief: as §1

GB4 = details: P. falciparum in erythrocytes, SYBR Green DNA, 72 h; series mostly up to 28.7 µM
Method in brief: as §1

HB3 = details: P. falciparum in erythrocytes, SYBR Green DNA, 72 h; series mostly up to 28.7 µM
Method in brief: as §1

ICS = details: P. falciparum in erythrocytes, SYBR Green DNA, 72 h; series mostly up to 28.7 µM
Method in brief: as §1

JCK = details: P. falciparum in erythrocytes, SYBR Green DNA, 72 h; series mostly up to 28.7 µM
Method in brief: as §1

N140 = details: P. falciparum in erythrocytes, SYBR Green DNA, 72 h; series mostly up to 28.7 µM
Method in brief: as §1

P93_24 = details: P. falciparum in erythrocytes, SYBR Green DNA, 72 h; series mostly up to 28.7 µM
Method in brief: as §1

P94_40 = details: P. falciparum in erythrocytes, SYBR Green DNA, 72 h; series mostly up to 28.7 µM
Method in brief: as §1

PAD = details: P. falciparum in erythrocytes, SYBR Green DNA, 72 h; series mostly up to 28.7 µM
Method in brief: as §1

PC15 = details: P. falciparum in erythrocytes, SYBR Green DNA, 72 h; series mostly up to 28.7 µM
Method in brief: as §1

PC26 = details: P. falciparum in erythrocytes, SYBR Green DNA, 72 h; series mostly up to 28.7 µM
Method in brief: as §1

PC49 = details: P. falciparum in erythrocytes, SYBR Green DNA, 72 h; series mostly up to 28.7 µM
Method in brief: as §1

SC27B = details: P. falciparum in erythrocytes, SYBR Green DNA, 72 h; series mostly up to 28.7 µM
Method in brief: as §1

TAB109 = details: P. falciparum in erythrocytes, SYBR Green DNA, 72 h; series mostly up to 12.8 µM
Method in brief: as §1

TAB113 = details: P. falciparum in erythrocytes, SYBR Green DNA, 72 h; series mostly up to 28.7 µM
Method in brief: as §1

TAB165 = details: P. falciparum in erythrocytes, SYBR Green DNA, 72 h; series mostly up to 28.7 µM
Method in brief: as §1

W2 = details: P. falciparum in erythrocytes, SYBR Green DNA, 72 h; series mostly up to 12.8 µM
Method in brief: as §1

Measured: Potency

C[C@]12CC[C@H](OS(=O)(=O)O)CC1=CCC1C2CC[C@]2(C)C(=O)CC[C@@H]12 (stereo partly drawn)
inactive: all assays above
